According to article PMC5540273 (PLoS ONE, 2017):

Assays:
Conditions in all cases: concentration: 1 μM,replicates: in singlicate; n = 1
AAK1 = test system: AAK1
ABL1-nonphosphorylated = test system: ABL1-nonphosphorylated
ABL1-phosphorylated = test system: ABL1-phosphorylated
ABL2 = test system: ABL2
ACVR1B = test system: ACVR1B
ACVR1 = test system: ACVR1
ACVR2A = test system: ACVR2A
ACVR2B = test system: ACVR2B
ACVRL1 = test system: ACVRL1
ADCK3 = test system: T1, ADCK3
T1 construct: gene CABC1
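Further: KINOMEscan kinase panel screen.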

Structure (SMILES) | %Inh (AAK1) [%] | %Inh (ABL1-nonphosphorylated) [%] | %Inh (ABL1-phosphorylated) [%] | %Inh (ABL2) [%] | %Inh (ACVR1B) [%] | %Inh (ACVR1) [%] | %Inh (ACVR2A) [%] | %Inh (ACVR2B) [%] | %Inh (ACVRL1) [%] | %Inh (ADCK3) [%]
C[C@@H]1CCN(C(=O)CC#N)C[C@@H]1N(C)c1ncnc2[nH]ccc12 | 0 | 4 | 0 | 0 | 19 | 0 | 0 | 3 | 0 | 0
Cc1occc1-c1nc(N)c(OC[C@@H](N)Cc2c[nH]c3ccccc23)cc1-c1cc2c(C)n[nH]c2cn1 [GSK1660450] | 68 | 16 | 52 | 51 | 0 | 0 | 0 | 0 | 0 | 16
NC(=O)c1cc(-c2ccccc2)cc2c(C3CCNCC3)c[nH]c12 [GSK301362] | 9 | 2 | 0 | 22 | 0 | 52 | 0 | 6 | 0 | 0
CCN(CC)CCOc1ccc(Nc2ncc3cc(-c4c(Cl)cccc4Cl)c(=O)n(C)c3n2)cc1 [SB-601273] | 48 | 100 | 100 | 99.6 | 100 | 100 | 97.3 | 99.7 | 87 | 96.5
COc1ccc(C[C@@H](CN)NC(=O)c2cc(Br)c(-c3ccnc4[nH]ccc34)s2)cc1.Cl.Cl [GSK1389063] | 48 | 15 | 41 | 31 | 0 | 24 | 13 | 48 | 0 | 50
CN(C)CCOc1ccc(-c2cc(-c3c[nH]nc3-c3ccccn3)ccn2)cc1 [GW835314] | 15 | 91.5 | 88 | 34 | – | 45 | 25 | 53 | 13 | 36
Cl.Cl.NC[C@H](Cc1ccc(C(F)(F)F)cc1)NC(=O)c1cc(Br)c(-c2ccnc3[nH]ccc23)s1 [GSK1487252] | 38 | 0 | 4 | 18 | 0 | 0 | 0 | 0 | 0 | 12
CCn1c(-c2nonc2N)nc2c(C#CC(C)(C)O)nc(OCCN)cc21.Cl.Cl [GSK902056] | 15 | 0 | 0 | 13 | 0 | 4 | 0 | 0 | 0 | 6
Cc1cc(C(=O)Nc2ccc(Oc3ccc4nc(NC(=O)C5CC5)cn4n3)cc2)nn1-c1ccccc1 | 18 | 100 | 99.1 | 81 | 0 | 0 | 2 | 15 | 0 | 8
CC(C)Nc1cc(-c2ccc3c(N)n[nH]c3c2)nc(N)n1 [GSK2221681] | 75 | 0 | 0 | 6 | 14 | 0 | 0 | 0 | 0 | 4
Cc1n[nH]c2ccc(-c3cc(OC[C@@H](N)Cc4ccccc4)cnc3-c3ccoc3)cc12.O=C(O)C(F)(F)F.O=C(O)C(F)(F)F [GSK507358] | 60 | 25 | 39 | 28 | 0 | 0 | 0 | 0 | 0 | 12
CN(C)CC(O)COc1ccc(Nc2nccc(-c3cnn4nc(N5CCOCC5)ccc34)n2)cc1 (stereo not drawn) [GW767488] | 88 | 48 | 29 | 42 | 37 | 72 | 18 | 0 | 0 | 13
O=C(NCCNc1ccnc(NCc2ccc(F)cc2)n1)c1cc2ccccc2s1 [GSK1379944] | 0 | 0 | 4 | 16 | 0 | 14 | 0 | 0 | 0 | 24
